BioA inh – inhibitors of Mycobacterium tuberculosis BioA enzyme. purified M. tuberculosis BioA enzyme, plate reader. 360,000 tested, 0.096% active. inhibition, % at 9.99 µM; in the data active = inhibition above about 40%
TcdB inh – blocks C. difficile toxin B glycohydrolase activity | P18177 | TcdB glycohydrolase enzymatic assay, plate reader | inhibition, % at 9.99 µM | 350,000 tested, 0.24% active; in the data active = inhibition above about 10%
FadD28 binding – inhibitors of Mycobacterium tuberculosis FadD28 bisubstrate binding. inhibition, % at 12.5 µM. FadD28 bisubstrate probe binding, fluorescence polarization. 360,000 tested, 0.22% active. AID 588549; in the data active = inhibition above about 8.5%, passing the limit was not always enough
SSB-PriA inh – inhibitors of Klebsiella pneumoniae PriA binding to SSB C-terminal tail; 430,000 tested, 0.6% active; inhibition, % at 33 µM; AlphaScreen SSBct-PriA binding, biotinylated peptide; in the data active = inhibition mostly above about 37%, no sharp cut-off; inactive = mostly below about 20%
PrP UTR inh – suppresses PrP 5' UTR mRNA reporter expression | inhibition, % (no concentration beside the values) | 340,000 tested, 0.35% active | cell-based PrP 5' UTR mRNA reporter, plate reader | AID 488862; in the data active = inhibition above about 52%
Mtb hypoxia inh – reduces hypoxia-regulated biosensor signal in M. tuberculosis; AID 1159583; fluorescence inhibition, % (concentration not given with the values); 300,000 tested, 0.1% active; M. tuberculosis hypoxia-regulated fluorescent reporter, fluorescence; in the data active = fluorescence inhibition mostly above about 23%, no sharp cut-off; inactive = mostly below about 17%
A number is an active result; i = inactive; nt = not tested or not shown; ! = not active in a repeat. In the library only some 1% were active in any assay of this set; here they are far more common.

SMILES	BioA inh	TcdB inh	FadD28 binding	SSB-PriA inh	PrP UTR inh	Mtb hypoxia inh
O=C(Nc1cccc(-c2nn[nH]n2)c1)c1ccc(Br)s1	i	i	i	116	i	i
CCC(=O)Nc1ccc2c(c1)OC[C@H](C)N(C(=O)NC(C)C)C[C@H](C)[C@H](OC)CN(C)C2=O	i	13	nt	nt	nt	nt
COc1ccc(OC)c(C2CC(c3ccccc3)=NN2C(=S)Nc2ccccc2)c1 (stereo unspecified)	nt	i	i	i	i	i
C=CC(=O)Nc1cccc(N(C)c2ccnc(Nc3ccc(N4CCN(C)CC4)cc3)n2)c1	i	nt	i	57.1	i	nt
COC(=O)c1ccc(Oc2ncnc(N)c2[N+](=O)[O-])cc1	nt	nt	nt	i	nt	nt
COc1ccc(CCN2C(=O)c3ccccc3C2(O)c2ncc[nH]2)cc1OC (stereo unspecified)	i	i	i	i	i	i
Cc1nnc(NC(=O)CSc2ccc(NC(=O)C3CC3)nn2)s1	nt	nt	nt	i	nt	nt
Nc1ncnc(N)c1NC(=O)c1cc(Cl)c(OCc2ccccc2)c(Cl)c1	nt	i	i	nt	nt	nt
Nc1ccc2nc(-c3ccccc3)c(-c3ccccc3)nc2c1	i	i	i	i	i	nt
Cn1cc(-c2cccc(C(F)(F)F)c2)cc(C#N)c1=O	i	i	i	53.1	i	i
CC(C)(C)Sc1ccc2nn(CC(=O)Nc3ccc(F)cc3)c(=O)n2n1	nt	nt	nt	i	nt	nt
CN(C)S(=O)(=O)c1ccc(C(=O)Nc2nnc(Cc3cccs3)o2)cc1	nt	nt	nt	74.0	nt	nt
O=C(NNC(=O)c1cccc2ccccc12)c1cccc(F)c1	i	10.5	i	i	i	i
CCc1nnc(NC(=O)CSc2nnc(-c3ccccc3O)n2-c2ccc(C)cc2C)s1	i	nt	i	i	i	nt
COc1ccc(S(=O)(=O)N(C)CC2Oc3c(NC(=O)C4CCCCC4)cccc3C(=O)N(C(C)CO)CC2C)cc1 (stereo unspecified)	nt	nt	nt	nt	nt	i
CCN(c1cccc(C)c1)S(=O)(=O)c1ccc2c(c1)NC(=O)CS2	i	i	i	i	i	i
CN(C)c1cccc(NC(=O)CCc2ccccc2)c1	i	nt	i	53.6	i	nt
CNC(=O)C[C@@H]1CC[C@@H]2[C@H](COc3ccc(NC(=O)Nc4cccc(Cl)c4)cc3C(=O)N2C)O1	i	i	nt	nt	nt	nt
Cc1nn(CC(=O)NCC(C)c2ccccc2)c(=O)c2cc3occc3n12 (stereo unspecified)	i	i	i	i	i	i
COc1cc(-c2cc(C(=O)NCC3CCCN3c3ccccc3)[nH]n2)cc(OC)c1OC (stereo unspecified)	nt	nt	nt	59	nt	nt
Cc1ccc(C)c(NC(=O)CSc2n[nH]c(-c3ccccn3)n2)c1	nt	i	nt	79.9	i	i
O=C(CCCOc1ccc(Cl)cc1Cl)Nc1ccccc1C(=O)O	i	i	i	i	i	33.8
CN(C)c1ncnc2c1C(c1ccccc1)C(C)(C)O2 (stereo unspecified)	nt	i	i	i	i	nt
CCCCSc1ccc2nc(-c3ccc(C#N)cc3)cn2c1	i	nt	i	i	i	i
Cc1nnc(NC(=O)c2ccc(N3CCCC3=O)cc2)s1	nt	i	i	i	i	i
SMILES	BioA inh	TcdB inh	FadD28 binding	SSB-PriA inh	PrP UTR inh	Mtb hypoxia inh
Cc1ccc(CNC(=O)C(Cc2ccccc2)NS(=O)(=O)c2cccs2)cc1 (stereo unspecified)	i	i	15.7	i	i	i
Cc1ccc(OCc2ccc(-c3nc(C#N)c(NCCCn4ccnc4)o3)o2)cc1	nt	nt	nt	60.0!	nt	nt
Cc1ccc(NC(=O)c2ccc(Cl)c(S(=O)(=O)NCc3ccco3)c2)c(O)c1	i	i	i	i	i	i
CCOc1ccccc1CNC(=O)c1ccc(Cn2c(=O)[nH]c3cc(OC)c(OC)cc3c2=O)cc1	nt	nt	nt	i	nt	nt
COCC(=O)N(C[C@@H]1N[C@@H](CO)[C@H]1c1ccc(-c2cccnc2)cc1)C(C)C	i	i	nt	nt	nt	nt
Cc1ccc(NC(=O)c2ccc(Cl)cc2Cl)cc1O	i	i	i	i	i	i
O=C1c2cccnc2C(Nc2cccc(F)c2)N1Cc1ccco1 (stereo unspecified)	i	i	i	i	i	i
CC1C(c2ccc3c(c2)OCO3)c2cc3c(cc2OC1N1CCOCC1)OCO3 (stereo unspecified)	nt	10.6	i	i	i	nt
COC(=O)Nc1ccc(S(=O)(=O)Nc2cnc3ccccc3n2)cc1	nt	i	i	i	i	i
O=C(Nc1nc(-c2ccccn2)cs1)c1cc(S(=O)(=O)N2CCOCC2)ccc1F	i	i	i	83.0	i	i
CC(C)CC1CN=C(N)N1CC1CCCN1CC(C)N1CC(Cc2ccccc2)N(CCc2ccc(Cl)c(Cl)c2)C1=N (stereo unspecified)	nt	nt	nt	nt	nt	91.5
O=C(Nc1nnc(C2CCCCC2)s1)c1ccccn1	nt	nt	nt	70.5	nt	nt
Cc1ccnc(Nc2ccc(NCCNC(=O)Nc3ccc(F)c(Cl)c3)nn2)c1	nt	nt	nt	96.0	nt	nt
CCOC(=O)CC(C)=NNc1ccc([N+](=O)[O-])cc1[N+](=O)[O-]	nt	nt	nt	47.4	nt	i
C(=N\Nc1nncc2ccccc12)/c1ccccc1	nt	i	i	i	i	nt
CCN(CC)CCCNC(=O)c1cn(CC)c2ccc(S(=O)(=O)N3CCc4ccccc4C3)cc2c1=O	nt	i	i	i	i	i
CN(C(=O)CSc1nc2ccccc2c(=O)n1-c1ccccc1F)C1CCS(=O)(=O)C1 (stereo unspecified)	i	i	i	i	i	i
Cn1c(C(F)(F)F)nn(CCNC(=O)c2cncc(Br)c2)c1=O	nt	nt	nt	i	nt	nt
O=C(CSc1n[nH]c(-c2ccccn2)n1)Nc1ccc(Cl)cc1Cl	nt	nt	nt	i	nt	nt
COc1ccc(NC(=O)N2c3ccc(OC)cc3C(C)=CC2(C)C)cc1	i	nt	i	54.0	i	i
O=C(COC(=O)c1cccc(O)c1)Nc1nnc(-c2ccccc2)o1	i	i	i	43	i	i
COc1ccc(Nc2ccccc2N)cc1	nt	i	i	82.5	i	nt
CCCCn1c(N)c(N(CCOC)C(=O)CSCc2cccc(C)c2)c(=O)[nH]c1=O	nt	i	i	49	i	i
CN(C)CCCNC(=O)C[C@H]1CC[C@@H]2[C@@H](COc3ccc(NC(=O)c4ccc5c(c4)OCO5)cc3C(=O)N2C)O1	i	11	nt	nt	nt	nt
Cc1ccc(CNC(=O)C(Cc2ccccc2)NS(=O)(=O)c2ccc(Br)s2)cc1 (stereo unspecified)	nt	i	49.8	i	i	i
CCOC(=O)Cc1csc(NC(=O)c2ccc(N3CCCCC3)nn2)n1	nt	nt	nt	i	nt	nt
COc1ccc(-c2csc3ncnc(N4CCN(S(=O)(=O)c5cccc(C(F)(F)F)c5)CC4)c23)cc1	nt	i	i	i	i	i
C[C@H](CO)N1C[C@H](C)[C@H](CN(C)Cc2ccc(-c3ccccc3)cc2)Oc2ccc(NC(=O)CCC(F)(F)F)cc2CC1=O	i	i	nt	nt	nt	nt
O=C(CSc1n[nH]c(-c2ccccn2)n1)Nc1cccc(Cl)c1	i	i	i	87.9	i	i
